# TDP1 block – inhibitors of human tyrosyl-DNA phosphodiesterase TDP1; actives 0.28% (n = 350,000); Potency, µM (series often up to 130 µM), without a hit: at the highest dose activity change, negative = inhibition, usual class: inhibitors; Q9NUW8; AID 485290; recombinant TDP1, AlphaScreen DNA substrate cleavage; also: % is scaled to controls: 0 for no effect and ±100 for the full control effect; nearly all actives have a fitted effect of over 40% in size
# Target sequence (Q9NUW8 whole entry, looked up): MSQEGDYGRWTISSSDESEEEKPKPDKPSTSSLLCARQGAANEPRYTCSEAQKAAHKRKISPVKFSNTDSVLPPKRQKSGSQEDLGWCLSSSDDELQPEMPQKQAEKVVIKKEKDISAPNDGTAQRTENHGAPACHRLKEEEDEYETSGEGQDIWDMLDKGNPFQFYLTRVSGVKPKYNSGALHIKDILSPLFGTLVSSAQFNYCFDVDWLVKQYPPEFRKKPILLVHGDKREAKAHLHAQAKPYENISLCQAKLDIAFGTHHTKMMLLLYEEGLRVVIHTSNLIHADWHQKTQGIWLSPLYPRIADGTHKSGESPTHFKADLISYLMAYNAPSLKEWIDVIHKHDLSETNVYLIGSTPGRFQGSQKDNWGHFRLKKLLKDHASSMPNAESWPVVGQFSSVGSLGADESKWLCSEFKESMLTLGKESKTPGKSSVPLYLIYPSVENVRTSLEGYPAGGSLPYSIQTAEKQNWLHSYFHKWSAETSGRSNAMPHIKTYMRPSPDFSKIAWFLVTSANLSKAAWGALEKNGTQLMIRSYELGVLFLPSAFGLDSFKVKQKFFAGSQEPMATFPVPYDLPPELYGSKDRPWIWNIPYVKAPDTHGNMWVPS
#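 Here, a 5' biotin and 3' phosphotyrosine-FITC DNA oligonucleotide reports Tdp1 activity: intact substrate bridges AlphaScreen beads, while cleavage leaves a 3' phosphate and drops signal. All incubations at room temperature.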
# BAZ2B inh – BAZ2B (human) inhibition; AlphaScreen BAZ2B-H3K14Ac peptide displacement; actives 4.4% (n = 360,000); Q9UIF8; Potency, µM (series often up to 114 µM), without a hit: at the top dose activity change, negative = inhibition, usual class: inhibitors; also: % is scaled to controls: 0 for no effect and ±100 for the full control effect; nearly all actives have a fitted effect of over 60% in size
#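 AlphaScreen luminescence quantifies BAZ2B engagement of H3K14Ac peptide; the protein and biotinylated peptide are both at 50 nM final, buffer PBS pH 7.4 with 0.01% Tween-20, all steps at room temperature.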
# JMJD2A Tudor – JMJD2A Tudor domain (human) inhibition. O75164. AlphaScreen JMJD2A-Tudor / H3K4me3 peptide binding. Potency, µM (top dose mostly 114 µM), for inactives: top-dose activity change, negative = inhibition, usual class: inhibitors. actives 4.4% (n = 390,000); also: % is scaled to controls: 0 for no effect and ±100 for the full control effect; nearly all actives have a fitted effect of over 50% in size
# HP1b chromo inh – HP1-beta chromodomain-methylated histone interaction inhibition | Potency, µM (doses to about 114 µM), for the others: top-dose activity change, negative = inhibition, actives largely listed as inhibitors | P83916 | AlphaScreen HP1-beta / biotin-H3K9me3 peptide binding | actives 0.56% (n = 390,000); also: nearly all actives have a fitted effect of over 70% in size
#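 Compound inhibition of the preformed complex between 50 nM HP1-beta and 50 nM biotinylated H3K9me3 peptide was read by AlphaScreen. Buffer was PBS pH 7.4 with 0.01% Tween-20. Incubations ran 30 min at room temperature, with 10 ug/mL donor/acceptor beads.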
# G9a inh – blocks human histone lysine methyltransferase G9a | G9a H3K9 monomethylation, AlphaScreen, 2 h | Potency, µM (highest dose often 102 µM), inactives show at the highest dose activity, negative = inhibition, usual class: inhibitors | actives 8.8% (n = 350,000) | AID 504332 | Q96KQ7; also: % is scaled to controls: 0 for no effect and ±100 for the full control effect; nearly all actives have a fitted effect of over 75% in size
#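 Readings reflect AlphaScreen signal from monomethyl-H3K9 antibody detection. HMT at 20 nM; substrate b-H3K9 500 nM; cofactor SAM 20 uM; 2 h RT reaction; compounds tested as titrations in qHTS with 15 min preincubation.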
# Sfp inh – blocks B. subtilis Sfp PPTase activity | Biochemical Sfp PPTase activity, qHTS | actives 3.5% (n = 310,000) | AID 1490 | Potency, µM, for inactives: largest response in the series, negative = inhibition, actives largely listed as inhibitors | Q9F4F7;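 also: the enzyme is Sfp with the accession as filed and its product quenches rhodamine fluorescence; 0% = enzyme reaction without inhibitor and -100% = no enzyme wells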
#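 With Hepes-Na pH 7.6 buffer containing 10 mM MgCl2, Sfp (15 nM) modified BHQ-2-YbbR (12.5 uM) using rhodamine-CoA (5 uM). Two reads 30 minutes apart at 525/598 nm yielded each well's rate.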
# Active calls of the source: *; ? = inconclusive; . = not tested or not shown; [ ] = remark or other dose. Rows were chosen to be rich in hits. Some 12% of all compounds tested hit in one or more screens of this group. Calls follow the shape of the dose curve; as a rule, active = well fitted curve in the direction sought with a large enough effect; inconclusive = small, poorly fitted or top-dose-only effect, or another doubt; inactive = no such curve, though single readings can be large; an effect the other way counts as inactive or inconclusive. Potency is read from the fitted curve at half-maximal effect.
SMILES,TDP1 block,BAZ2B inh,JMJD2A Tudor,HP1b chromo inh,G9a inh,Sfp inh
Cc1ccc2c(c1)c(C)c(C)n2CC(O)CN1CCOCC1 (configuration not stated),3.2%,0.7%,79.4µM*,10.4%,-21.7%[59 µM],1.1%
CCOc1ccccc1NC(=O)NNC(=O)COc1cccc(C)c1C,1.9%,-8.9%,-9.0%,14.0%,.,-2.5%
CCC1CCCCN1c1nc(-c2ccncc2)nc2ccccc12 (configuration not stated),2.5%,1.9%,-7.9%,39.4%,13.7%,-17.2%
Cc1noc2ncnc(N3CCCC(C(=O)Nc4cc(F)ccc4F)C3)c12 (configuration not stated),6.3%,2.5%[57.1 µM],2.6%,39.7%,-2.4%[59 µM],.
O=C(Cc1ccc([N+](=O)[O-])cc1)Oc1ccccc1,.,.,-6.2%,0.9%[57 µM],.,.
CCOC(=O)N1CCc2c(sc3c2C(=O)NC(c2ccc(C(=O)OC)cc2)N3)C1 (configuration not stated),0.0%,1.5%,-6.2%,27.9%,10.2%[59 µM],.
CC1=NOC(=O)/C1=C/c1ccc(-c2ccc(Cl)cc2)o1,-1.1%,?,.,.,4.47µM*,31.6µM*
COc1ccc(/C=N/OC(=O)Nc2ccc(Cl)cc2)c(OC)c1,.,4.7%,-9.1%,25.2%,.,-3.6%
CCOC(=O)c1[nH]c(CN2CCN(c3ccc(OC)cc3)CC2)c(C(=O)OCC)c1C,8.0%[0.0935 µM],14.1µM*,50.1µM*,44.7µM*,22.4µM*,7.7%
COc1ccc(C(=O)NC(=O)COC(=O)c2ccc(C)o2)cc1,-5.3%,13.8%,-3.0%,37.0%,-9.6%[12.7 µM],.
O=C(Cn1cncn1)N/N=C/c1cccnc1,.,-2.2%,-11.6%,11.0%,8.9%[59 µM],2.0%
Cc1ccc(CN=c2c([N+](=O)[O-])nn(-c3cccc(C)c3)n2O)cc1,-3.5%,?,35.5µM*,?,-2.8%,10.9%
Cc1cc(C(=O)Nc2sc3c(c2C#N)CCC(C)C3)no1 (configuration not stated),2.3%,0.0%,-11.5%,39.2%,19.4%[59 µM],26.4%
COc1ccc(C(C)=O)cc1CSc1nnc(Nc2ccccc2C)s1,4.7%,-23.2%,-20.0%,80.5%,-13.3%[59 µM],10.7%
CC1CCN(C(=O)c2ccc(S(=O)(=O)NCc3ccco3)cc2)CC1,89.1µM*,-2.1%,0.0%,14.3%,-4.5%[59 µM],-0.9%
CC(C)CC1Nc2ncnc(N3CCN(c4ccccn4)CC3)c2N(Cc2ccc(Br)cc2)C1=O (configuration not stated),.,-35.0%,-35.2%,35.2%,?,.
COc1ccc(NC(=O)CSc2oc(-c3ccc(C)cc3)nc2S(=O)(=O)c2ccc(C)cc2)c(OC)c1,-2.9%,0.7%,56.2µM*,?,?,.
CC(C)(C)c1ccc2c(S(=O)(=O)O)c(C(C)(C)C)ccc2c1,.,.,.,.,2.7%[12.7 µM],3.4%
Cc1occc(=O)c1OC(=O)Nc1ccccc1,2.3%,?,20µM*,5.4%,?,-24.2%
COc1ccccc1/C=C/C=C(\C#N)C(=O)NC(C)c1ccccc1 (configuration not stated),5.7%,-14.3%,-23.3%,-15.6%,-7.7%,23.6%
Cc1cc2c(s1)c1cnn(Cc3ccc(F)cc3Cl)c(=O)c1n2C,.,.,-24.0%,.,.,.
C=C1CC[C@@]23CC[C@]4(C)[C@@](OC2=O)([C@@H]3C1)[C@H]1O[C@H]1C1[C@@]2(C)CC[C@H](O)C(C)(C)C2CC[C@]14C (some centres not stated),.,4.5%,-20.4%,32.2%,-2.6%[12.7 µM],.
COc1ccc(CNCCC(c2ccc(OC(C)C)cc2)c2ccccc2OC)cc1 (configuration not stated),.,?,-30.8%,9.4%,-5.7%[2.33 µM],-18.0%
COc1ccc(NC(=O)/C(=C\c2ccco2)NC(=O)c2ccco2)cc1,4.7%,-2.9%,-12.1%,-16.3%,?,2.3%
COc1cc(OC)c2c(C)cc(=O)oc2c1C(CCN1CCOCC1)c1ccc(N(C)C)cc1 (configuration not stated),.,39.8µM*,50.1µM*,?,-3.7%[12.7 µM],-10.1%
SMILES,TDP1 block,BAZ2B inh,JMJD2A Tudor,HP1b chromo inh,G9a inh,Sfp inh
Cn1c(=O)c(S(=O)C2CCCCC2)c(O)c2ccccc21 (configuration not stated),.,.,-4.3%,46.8%,.,.
O=C(CSc1ncccn1)Nc1ccc2c(c1)OCO2,-0.1%,.,-17.9%,5.1%[57 µM],.,.
COCC(=O)Nc1nc(-c2ccccc2)c(C)s1,5.1%,9.3%,-11.2%,-4.0%,44.7µM*,-2.0%
COc1cccc2c(=S)c(CCC(C)=O)c(C)[nH]c12,5.4%,-7.6%,10µM*,?,1.58µM*,-3.2%
CC(=O)N1N=C(c2ccc(C)cc2)CC1c1ccco1 (configuration not stated),0.0%,-39.0%,-19.4%,25.9%,-50.5%,4.8%
Cc1ccc(/C(O)=C2\C(=O)C(=O)N(c3cc(C)on3)C2c2cccc(Cl)c2)cc1 (configuration not stated),4.0%,-5.1%,-15.9%,29.7%,44.7µM*,23.5%
O=C1COc2ccc(C(=O)COc3ccc([N+](=O)[O-])cc3)cc2N1,0.0%,9.3%,-15.5%,25.0%,.,0.8%
COC(=O)c1ccc(C2NC(=O)c3c(sc(C)c3C)N2)cc1 (configuration not stated),3.5%,0.1%,-18.5%,10.6%,5.62µM*,15.8µM*
COc1cc(C)c(NC(=S)Nc2cccc(Cl)c2)cc1OC,1.9%,-0.9%,-22.8%,?,89.1µM*,44.7µM*
C=CCN=C1NN=C(c2ccc3c(c2)OCCO3)CS1,2.4%,-34.5%,-33.8%,-3.9%,39.8µM*,1.1%
CCCCCCC1(C)NC(=S)N(c2ccccc2)N1 (configuration not stated),10.4%,.,?,?,14.1µM*,?
O=C(Nc1nc(-c2ccccn2)cs1)C1CC(=O)N(c2ccc3c(c2)OCCO3)C1 (configuration not stated),2.8%,39.8µM*,35.5µM*,13.8%,10.6%[59 µM],-2.4%
Cc1ccc(-n2ncc(C(=O)N3CCN(c4cccc(C)c4C)CC3)c2C2CCNCC2)c(C)c1,4.2%,1.4%[57.1 µM],?,-11.9%,?,.
CCc1nn2c(=O)cc(-c3ccncc3)nc2s1,.,.,-9.5%,.,.,.
CN1CCN(/N=C/c2nc(-c3ccc(Cl)cc3)n3ccccc23)CC1,2.7%,50.1µM*,?,-18.6%,15.8µM*,12.8%
Cc1cccnc1Nc1nc(-c2ccc(O)c(O)c2)cs1,13.7%,39.8µM*,44.7µM*,?,11.2µM*,50.1µM*
O=C(NNc1cccc(Cl)c1)c1cccnc1Oc1ccccc1,7.1%,-4.5%,5.3%,35.6%,15.8µM*,-4.6%
CC1CCc2c(cc(-c3ccccc3)n2-c2ccc(C(=O)NC(C)C)cc2)C1 (configuration not stated),3.9%,-11.8%,?,45.6%,1.1%[59 µM],.
CCOC(=O)Cc1c(C)[nH]c(=S)[nH]c1=O,2.9%,-12.8%,56.2µM*,20.4%,-19.3%[59 µM],79.4µM*
COc1ccc(-n2c3c(cc(C(=O)NNc4ccccc4)c2=O)C(=O)CC(C)(C)C3)cc1,0.0%,-1.8%,-1.5%[11.4 µM],19.2%,-51.0%,18.2%
COc1ccc(CC(=O)OCC(=O)Nc2ccc(F)cc2)cc1,-1.2%,-2.5%,-6.8%,19.2%,-8.4%,.

# Source: PubChem BioAssay
